Results filed as inconclusive are left out. Where a call stands in place of a potency, no number is given. Values without a mark were called inactive. Active and inactive are the calls of the source. Calls come from the whole dose curve; as a rule, active = well fitted curve in the direction sought with a large enough effect; inconclusive = small, poorly fitted or top-dose-only effect, or another doubt; inactive = no such curve, though single readings can be large; an effect the other way counts as inactive or inconclusive.
Key:
[1] = qHTS of pediatric cancer cell lines to identify multiple opportunities for drug repurposing: Primary screen for OHS-50 cells (AID 1347103); note: nearly all actives have a fitted effect of over 40% in size
Procedure, shortened: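 Cells (500-1,000/well) rested 5 h, then received compounds for 48 h; metabolically active cells were measured by CellTiter-Glo luminescence. Final concentrations spanned up to 46 µM (MIPE, 11-point) or 0.59 nM-46 µM (NPC, 8-point) in primary screens, 11-point in follow-ups.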

[2] = qHTS of pediatric cancer cell lines to identify multiple opportunities for drug repurposing: Primary screen for RD cells (AID 1347104); note: nearly all actives have a fitted effect of over 55% in size
Procedure, shortened: (§1)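 CRCs from 8- or 11-point titrations (lowest final 0.59 nM NPC, 0.78 nM MIPE). Cell viability: CellTiter-Glo after 48 h incubation, 15 min room-temperature development, luminescence imaging.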

[3] = qHTS of pediatric cancer cell lines to identify multiple opportunities for drug repurposing: Primary screen for MG 63 (6-TG R) cells (AID 1347105); note: nearly all actives have a fitted effect of over 50% in size
Procedure, shortened: as §1

[4] = qHTS of pediatric cancer cell lines to identify multiple opportunities for drug repurposing: Primary screen for control Hh wild type fibroblast cells (AID 1347106); note: nearly all actives have a fitted effect of over 55% in size;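 for activity change, negative = cytotoxic: series mostly up to about 46 µM; a drop in luminescence marks cytotoxicity and a rise apparent proliferation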
Procedure, shortened: (§2)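 Viability after 48 h compound treatment at 37C, 500-1,000 cells/well, read as ATP luminescence with CellTiter-Glo. Primary screens used 11-point (MIPE, 0.78 nM-46 µM) or 8-point (NPC, 0.59 nM-46 µM) final concentrations; follow-up screens used 11-point dilutions.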

[5] = qHTS of pediatric cancer cell lines to identify multiple opportunities for drug repurposing: Primary screen for Rh30 cells (AID 1347107); note: nearly all actives have a fitted effect of over 75% in size; for activity change, negative = cytotoxic: series mostly up to about 46 µM
Procedure, shortened: as §2

[6] = qHTS of pediatric cancer cell lines to identify multiple opportunities for drug repurposing: Primary screen for Rh41 cells (AID 1347108); note: nearly all actives have a fitted effect of over 70% in size;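 for activity change, negative = cytotoxic: series mostly up to about 46 µM; luminescence drop marks cytotoxic hits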
Procedure, shortened: as §1

[7] = qHTS of pediatric cancer cell lines to identify multiple opportunities for drug repurposing: Confirmatory screen for A673 cells (AID 1347110); note: nearly all actives have a fitted effect of over 65% in size
Procedure, shortened: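 Forty-eight-hour viability assay. Follow-up compounds ran at 11-point dilutions; positive control bortezomib at 2.3 uM final, neutral control DMSO.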

[8] = qHTS of pediatric cancer cell lines to identify multiple opportunities for drug repurposing: Confirmatory screen for SK-N-MC cells (AID 1347111);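 note: cells exposed to compound for 48 h before the readout; nearly all actives have a fitted effect of over 70% in size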
Procedure, shortened: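 SK-N-MC cells at 500-1,000 cells/well in growth media were pre-incubated 5 h, then exposed to compounds at 11-point dilutions for 48 h at 37 degrees C, 5% CO2. Viability was read as CellTiter-Glo luminescence.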

[9] = qHTS of pediatric cancer cell lines to identify multiple opportunities for drug repurposing: Confirmatory screen for BT-12 cells (AID 1347112); note: nearly all actives have a fitted effect of over 55% in size
Procedure, shortened: as §2

[10] = qHTS of pediatric cancer cell lines to identify multiple opportunities for drug repurposing: Confirmatory screen for NB1643 cells (AID 1347109); note: nearly all actives have a fitted effect of over 45% in size
Procedure, shortened: as §2
Potency is the fitted concentration of half-maximal effect.

## CCN1CCN(C(=O)N[C@H](C(=O)N[C@@H]2C(=O)N3C(C(=O)O)=C(CSc4nnnn4C)CS[C@@H]23)c2ccc(O)cc2)C(=O)C1=O
[1]
  activity change, negative = cytotoxic: 20.3% [at 11.5 µM]
[2]
  activity change, negative = cytotoxic: 6.64% [at 9.22 µM]
[3]
  activity change, negative = cytotoxic: 4.31% [at 9.22 µM]
[4]
  activity change, negative = cytotoxic: -2.3% [at 9.22 µM]
[5]
  activity change, negative = cytotoxic: 26.1% [at 9.22 µM]
[6]
  activity change, negative = cytotoxic: 38.6% [at 9.22 µM]

## CC(=O)OC[C@@H]1O[C@@H](n2ccc(=O)[nH]c2=O)[C@H](OC(C)=O)[C@H]1OC(C)=O
[1]
  Potency: inactive
[2]
  Potency: inactive
[3]
  Potency: inactive
[4]
  Potency: inactive

## COC(=O)[C@H](CCCN=C(N)N)NS(=O)(=O)c1ccc(C)cc1
[1]
  Potency: inactive
[2]
  Potency: inactive
[3]
  Potency: inactive
[4]
  Potency: inactive
[5]
  Potency: inactive
[6]
  Potency: inactive

## O=C1NC(O)CCN1[C@@H]1O[C@H](CO)[C@H](O)[C@H]1O (stereo not given in full)
[1]
  Potency: inactive
[2]
  Potency: inactive
[3]
  Potency: inactive
[4]
  Potency: inactive
[5]
  Potency: inactive

## CCCCCCCCc1ccc(CCC(N)(CO)CO)cc1
[1]
  Potency: 15300 nM (active)
[2]
  Potency: 8330 nM (active)
[3]
  Potency: 18700 nM (active)
[4]
  Potency: inactive
[5]
  Potency: 18700 nM (active)

## OCC(O)C(O)C(O)CO (stereo not given)
[1]
  Potency: inactive
[2]
  Potency: inactive
[3]
  Potency: inactive
[4]
  Potency: inactive
[5]
  Potency: inactive

## C[C@H]1O[C@H](O[C@H]2[C@H](O)[C@@H](O)[C@@H](O[C@H]3[C@H](O)[C@@H](O)C(O)O[C@H]3CO)O[C@H]2CO)[C@H](O)[C@@H](O)[C@H]1N[C@H]1C=C(CO)[C@@H](O)[C@H](O)[C@@H]1O (stereo not given in full)
[1]
  Potency: 2170 nM (active)
[2]
  Potency: inactive
[3]
  Potency: inactive
[4]
  Potency: inactive
[5]
  Potency: inactive
[6]
  Potency: inactive

## O=C(O)C=Cc1ccc(Cn2ccnc2)cc1
[1]
  Potency: inactive
[2]
  Potency: inactive
[3]
  Potency: inactive
[4]
  Potency: inactive
[5]
  Potency: inactive
[6]
  Potency: inactive

## C[N+]1(C)[C@@H]2C[C@@H](OC(=O)C(O)(c3cccs3)c3cccs3)C[C@H]1[C@@H]1O[C@@H]12
[1]
  Potency: inactive
[2]
  Potency: inactive
[3]
  Potency: inactive
[4]
  Potency: inactive
[5]
  Potency: inactive
[6]
  Potency: inactive

## COc1cc(C(=O)NC2CCN(C)CC2)ccc1Nc1ncc2c(n1)N(C1CCCC1)CCC(=O)N2C(C)C
[1]
  Potency: 3430 nM (active)
[2]
  Potency: 20900 nM (active)
[3]
  Potency: 2960 nM (active)
[4]
  Potency: inactive

## CN1C(C(=O)Nc2ccccn2)=C(O)c2sc(Cl)cc2S1(=O)=O
[1]
  Potency: inactive

## Nc1nc(=O)n([C@H]2C[C@H](O)[C@@H](CO)O2)cc1F
[1]
  Potency: inactive
[2]
  Potency: inactive
[3]
  Potency: inactive
[4]
  Potency: inactive

## C[C@H](O)[C@@H]1C(=O)N2C(C(=O)O)=C(S[C@@H]3CN[C@H](CNS(N)(=O)=O)C3)[C@@H](C)[C@@H]12
[1]
  Potency: inactive
[2]
  Potency: inactive
[3]
  Potency: inactive
[4]
  Potency: inactive
[5]
  Potency: inactive
[6]
  Potency: inactive

## NC(=O)c1ncn([C@@H]2O[C@H](CO)[C@@H](O)[C@@H]2O)c1N
[1]
  Potency: inactive
[2]
  Potency: inactive
[3]
  Potency: inactive
[4]
  Potency: inactive
[5]
  Potency: inactive
[6]
  Potency: inactive

## CC(=O)[C@]1(O)Cc2c(O)c3c(c(O)c2[C@@H](O[C@H]2C[C@H](N)[C@@H](O)[C@H](C)O2)C1)C(=O)c1ccccc1C3=O
[1]
  Potency: 485 nM (active)
[2]
  Potency: 1050 nM (active)
[3]
  Potency: 235 nM (active)
[4]
  Potency: 3720 nM (active)
[5]
  Potency: 4690 nM (active)
[6]
  Potency: 935 nM (active)
[7]
  Potency: 82.7 nM (active)
[8]
  Potency: 522 nM (active)
[9]
  Potency: 4140 nM (active)

## OC[C@H]1OC(O)C[C@@H](O)[C@H]1O (stereo not given in full)
[1]
  Potency: inactive
[2]
  Potency: inactive
[3]
  Potency: inactive
[4]
  Potency: inactive
[5]
  Potency: inactive
[6]
  Potency: inactive

## CC(C)(O)Cn1c(NC(=O)c2ccc(-c3cn[nH]c3)s2)nc2cc(CN3CCOCC3)ccc21
[1]
  Potency: 1220 nM (active)
[2]
  Potency: 1870 nM (active)
[3]
  Potency: 3720 nM (active)
[4]
  Potency: 6620 nM (active)
[5]
  Potency: inactive
[6]
  Potency: 1180 nM (active)
[10]
  Potency: 329 nM (active)
[7]
  Potency: 1170 nM (active)
[8]
  Potency: 1310 nM (active)
[9]
  Potency: 1040 nM (active)

## Cn1cnc(=N)c2[nH]cnc21
[1]
  Potency: 109 nM (active)
[2]
  Potency: 935 nM (active)
[3]
  Potency: 1480 nM (active)
[4]
  Potency: inactive
[5]
  Potency: 14800 nM (active)
[7]
  Potency: inactive
[8]
  Potency: inactive
[9]
  Potency: inactive

## CCOC(=O)[C@H](CCc1ccccc1)N[C@@H](C)C(=O)N1[C@@H](C(=O)O)C[C@H]2CCC[C@@H]21
[1]
  Potency: 19300 nM (active)
[2]
  Potency: 18700 nM (active)
[3]
  Potency: 18700 nM (active)
[4]
  Potency: inactive
[5]
  Potency: 18700 nM (active)
[6]
  Potency: 11800 nM (active)

## CON=C(C(=O)N[C@@H]1C(=O)N2C(C(=O)O)=C(Cn3ccc(=N)n3CCO)CS[C@H]12)c1csc(N)n1
[1]
  Potency: inactive
[2]
  Potency: inactive
[3]
  Potency: inactive
[4]
  Potency: inactive
[5]
  Potency: inactive
[6]
  Potency: inactive

## NC(=O)c1ncn([C@@H]2O[C@H](CO)[C@@H](O)[C@@H]2O)c1O
[1]
  Potency: inactive
[2]
  Potency: inactive
[3]
  Potency: inactive
[4]
  Potency: inactive
[5]
  Potency: inactive
[6]
  Potency: inactive

## CN(C)c1ccc(C(=O)NCCCCCCC(=O)NO)cc1
[1]
  Potency: 344 nM (active)
[2]
  Potency: 2090 nM (active)
[3]
  Potency: 2350 nM (active)
[4]
  Potency: 3720 nM (active)
[5]
  Potency: 2350 nM (active)
[10]
  Potency: 1170 nM (active)
[7]
  Potency: 1850 nM (active)
[8]
  Potency: 1040 nM (active)
[9]
  Potency: 13100 nM (active)

From PubChem BioAssay (NCATS)
